Records with an inconclusive call do not appear. Values without a mark were called inactive. The source made the active and inactive calls. The call rests on the fitted dose curve; in most records, active means well fitted inhibition curve with a large enough effect in the signal ratio in the repeat runs, with a control signal flat; inconclusive means weak or mixed curves, or effect the other way; inactive means flat fitted curve, though single readings scatter; the % refers to the signal ratio.
The compounds below were run against D(2) dopamine receptor (Homo sapiens) (UniProt P14416) (assay: Dopamine D2 receptor (DRD2) small molecule antagonists, cell-based qHTS assay (AID 1963595)). Conditions: HEK293-DRD2 cAMP HTRF antagonist mode; series mostly up to 92.4 µM; activity change, negative = inhibition: at the top concentration.
Chain of D(2) dopamine receptor (Homo sapiens) (P14416 whole entry, looked up): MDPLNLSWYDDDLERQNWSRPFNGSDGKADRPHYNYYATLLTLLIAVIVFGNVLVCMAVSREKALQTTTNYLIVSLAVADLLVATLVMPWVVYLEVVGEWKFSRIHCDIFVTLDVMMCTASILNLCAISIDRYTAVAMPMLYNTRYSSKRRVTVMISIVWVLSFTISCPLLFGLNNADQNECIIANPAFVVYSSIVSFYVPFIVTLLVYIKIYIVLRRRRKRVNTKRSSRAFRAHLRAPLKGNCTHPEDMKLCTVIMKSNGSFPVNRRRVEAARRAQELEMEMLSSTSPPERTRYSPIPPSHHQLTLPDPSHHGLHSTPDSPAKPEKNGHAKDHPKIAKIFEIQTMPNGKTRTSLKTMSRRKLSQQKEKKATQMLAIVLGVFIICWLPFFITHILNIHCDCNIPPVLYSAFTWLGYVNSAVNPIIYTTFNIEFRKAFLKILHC
Source text: National Center for Advancing Translational Sciences [NCATS]
Division of Preclinical Innovation [DPI]
U.S. Environmental Protection Agency [EPA]
National Institutes of Environmental Health Sciences [NIEHS]
National Toxicology Program [NTP]
U.S. Food and Drug Administration [FDA]
DRD2 is the D2 subtype of the dopamine receptor, which is coupled to Gi subtype of G protein-coupled receptor. This G protein-coupled receptor inhibits adenylyl cyclase activity. The DRD2-HEK293 cell line stably expressing D2 dopamine receptor can be used for screening agonists and antagonists of interactions between D2 and its ligands. The Hek293-DRD2 cAMP assay is based on HTRF technology. It measures changes of cAMP accumulation in response to Gi coupled GPCR activation or inhibition.
Tox21 Assay Protocol Summary:
DRD2-Hek293 cells were dispensed at 600 cells/3uL/well in 1536-well white plates using a Multidrop Dispenser. After the assay plates were incubated at a 37 C/5% CO2 incubator for 24 h, 1 uL of Ro20-1724 at final concentration of 0.1 mM was transferred to the assay plate by a Flying Reagent Dispenser. Following Ro20-1724 addition, 23 nL of compound dissolved in DMSO, positive controls or DMSO only was added to the assay plates via Wako pintool station. The assay plates were incubated at room temperature for 10 min. Next, 1 uL of mixture of NKH477 (final concentration at 200 nM) and quinpirole (final concentration at 12 nM) was added into the plates. After the assay plates were incubated at room temperature for an additional 30 min, 2.5 ul/well of cAMP-d2 and 2.5 ul/well of anti-cAMP-cryptate were added respectively into the assay plates using a Flying Reagent Dispenser. The plates were incubated at room temperature for 1 h. The fluorescence intensity in the plates was measured at 340 nm excitation and 665 & 620 nm emission by an Envision plate reader.
On the % scale 0 is the no-effect control and ±100 the full control effect.

Row | SMILES | Potency | activity change, negative = inhibition
1 | O=C(Oc1ccccc1)c1ccccc1 | inactive | –
2 | CC(=O)OCC1=C(C(=O)O)N2C(=O)[C@@H](NC(=O)Cc3cccs3)[C@H]2SC1 | – | 3.47% [at 42.5 µM]
3 | O=P(OC(CCl)CCl)(OC(CCl)CCl)OC(CCl)CCl | inactive | –
4 | O=[N+]([O-])c1ccccc1CCO | – | 4.42%
5 | CCC(C(=O)OCCOCCN(CC)CC)c1ccccc1 (stereo not given) | – | 2.09% [at 42.5 µM]
6 | Cc1ccc2n[nH]nc2c1 | – | 2.75%
7 | CC[C@@H]1C[C@H](N(Cc2cc(C(F)(F)F)cc(C(F)(F)F)c2)C(C)=O)c2cc(C(F)(F)F)ccc2N1C(=O)OC(C)C | – | 12.7%
8 | C[Si](C)=O | – | 6.58% [at 8.38 µM]
9 | CC(=O)SC[C@@H](C)C(=O)N1CCC[C@H]1C(=O)N[C@@H](Cc1ccccc1)C(=O)O | – | -0.67% [at 42.5 µM]
10 | CCN(CC)S(=O)(=O)c1ccc(C(=O)O)cc1 | – | -5.78% [at 42.5 µM]
11 | CSCCC=O | inactive | –
12 | N=C(N)c1ccc2cc(OC(=O)c3ccc(N=C(N)N)cc3)ccc2c1 | – | 0.132% [at 42.5 µM]
13 | CC(CC=O)CC(C)(C)C (stereo not given) | – | 4.4%
14 | Cc1cccc2c1ccc1ccccc12 | – | -3.67%
15 | [O]=[Zr] | – | 14.8%
16 | FC(F)(F)c1cccc(Cl)c1 | – | 1.99%
17 | CCCCCCCCCCCC(=O)N(C)CC(=O)O | inactive | –
18 | CCC(C)(C)C | – | 8.18%
19 | O=C(O)CCC(=O)Nc1ccc(S(=O)(=O)Nc2nccs2)cc1 | – | -12.9% [at 42.5 µM]
20 | CCCCCCCCc1ccc(Nc2ccc(CCCCCCCC)cc2)cc1 | – | -0.441% [at 42.5 µM]

Row | SMILES | Potency | activity change, negative = inhibition
21 | CC(C)c1ccc(C=O)cc1 | – | -0.165%
22 | CN1CCc2cccc3c2[C@H]1Cc1ccc(O)c(O)c1-3 | inactive | –
23 | CCCCC(CC)COC(=O)c1ccc(O)cc1 (stereo not given) | – | -20.2%
24 | CC(=O)Nc1ccc(N=Nc2cc(C)ccc2O)cc1 | – | 4.6%
25 | Cc1ccccc1S(=O)(=O)O | – | -0.743%
26 | CC/C(=C(/CC)c1ccc(O)cc1)c1ccc(O)cc1 | inactive | –
27 | OCC(CO)(CO)CO | inactive | –
28 | Nc1ccc(S(=O)(=O)Nc2ccc(Cl)nn2)cc1 | – | 4.38% [at 42.5 µM]
29 | CCO[Si](OCC)(OCC)c1ccccc1 | – | -14.1%
30 | O=S(=O)(O)CO | – | 1.89%
31 | CC(=O)N[C@@H](CC(C)C)C(=O)O | – | 4.72% [at 42.5 µM]
32 | CC(=O)OCCN(CCOC(C)=O)c1ccc(N=Nc2ccc([N+](=O)[O-])cc2C#N)cc1 | – | -2.74%
33 | O | inactive | –
34 | CCOc1ncc(F)c(=O)[nH]1 | – | 0.786% [at 42.5 µM]
35 | CCCCCCCCS(=O)(=O)Cl | – | 16.7%
36 | C1CN(CCOCCN2CCOCC2)CCO1 | – | -3.6%
37 | NC(=O)c1ccccc1Cl | – | -7.98%
38 | COC(=O)c1c(Cl)c(Cl)c(C(=O)OC)c(Cl)c1Cl | inactive | –
39 | CC(C)(C)NCC(O)COc1ccccc1OCC1CCCO1 (stereo not given) | – | -1.73% [at 42.5 µM]
40 | CCOC(=O)c1cc(=O)c2c(OCC(COc3cccc4oc(C(=O)OCC)cc(=O)c34)OC(=O)[C@@H](N)CCCCN)cccc2o1 | – | 1.1% [at 42.5 µM]

From PubChem BioAssay (Tox21)
